In PubChem BioAssay (EPA / NIEHS) one finds outcome and AC50 data, which are given here for 14 molecules.

Inconclusive results are not listed. Activity calls are given as the source filed them. How the source made its calls, unless noted: active means hit-call score of the fitted dose curve at least 0.9, where 1 is the maximum; inconclusive means response in the unintended direction; inactive means score below 0.9.

For assay [1], the target named is Cellular tumor antigen p53 (Homo sapiens) (UniProt P04637). The experiment in a line: TOX21_p53_BLA_p2_ratio: Tox21 HCT-116 p53 Agonism Beta-lactamase Assay, Ratio, Phase 2 (AID 2283592). In a few lines:
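Ratio endpoint: beta-lactamase cleavage of CCF4-AM, blue (460 nm) over green (530 nm). HCT116 reporter line; 16 h treatment, 37C; substrate 2 h RT.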

The nature of assay [2]: TOX21_p53_BLA_p3_viability: Viability Assessment in the Tox21 HCT-116 p53 Agonism Beta-lactamase Assay, Phase 3 (AID 2283593).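 Further: cells exposed to compound for 16 h before reading.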 The essentials:
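Cellular ATP was quantified by CellTiter-Glo luminescence, read after 30 min at room temperature. Beforehand, HCT116 cells (4000/well) received compound 5 h post-seeding, 217-fold diluted from DMSO, then incubated 16 h at 37C.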

The target of assay [3] is Cellular tumor antigen p53 (Homo sapiens) (UniProt P04637). Briefly: TOX21_p53_BLA_p3_ratio: Tox21 HCT-116 p53 Agonism Beta-lactamase Assay, Ratio, Phase 3 (AID 2283596). In a few lines:
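Cells were seeded at 4000/well, rested 5 h at 37C, then dosed with DMSO compound solutions (217-fold dilution) for 16 h. CCF4-AM substrate was loaded for 2 h at room temperature, and the 460/530 nm emission ratio was fitted for gain of signal versus DMSO.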

Assay [4] shares this target. The experiment in a line: TOX21_p53_BLA_p5_ratio: Tox21 HCT-116 p53 Agonism Beta-lactamase Assay, Ratio, Phase 5 (AID 2283599). The essentials:
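Beta-lactamase reporter ratio (blue 460 nm over green 530 nm, 405 nm excitation) after 2 h CCF4-AM loading, in HCT-116 cells exposed 16 h at 37 C to compounds pinned at 217-fold dilution. Increases relative to DMSO baseline scored.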

Assay [5] is described as follows: TOX21_p53_BLA_p5_viability: Viability Assessment in the Tox21 HCT-116 p53 Agonism Beta-lactamase Assay, Phase 5 (AID 2283600). In a few lines: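 Luciferase-coupled ATP quantitation of cells treated for 16 h (37C, 5% CO2) with test chemicals delivered in DMSO via a 217-fold dilution; 4000 cells/well; reagent incubated 30 min at room temperature before luminescence reading.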

Assay [6] addresses Cellular tumor antigen p53 (Homo sapiens) (UniProt P04637). The experiment in a line: TOX21_p53_BLA_p4_ratio: Tox21 HCT-116 p53 Agonism Beta-lactamase Assay, Ratio, Phase 4 (AID 2283601). In a few lines:
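Signal is the blue/green (460nm/530nm) ratio of cleaved versus uncleaved CCF4-AM substrate, read after 2 h substrate loading. Cells were HCT116 carrying the p53-responsive beta-lactamase reporter, dosed 16 h at 37C, 5% CO2; CellTiter-Glo measured in parallel.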

Assay [7] concerns the target THRA (gene 7067) (UniProt P10827). The experiment in a line: TOX21_TRA_COA_Antagonist_Followup_ratio: Tox21 Thyroid Hormone Receptor alpha Antagonism through Coactivator Recruitment Follow-Up Assay, Ratio (AID 2283953). In a few lines: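 We measured antagonism of T3-type coactivator recruitment using a TR-FRET ratio (emission 520 and 495 nm) between a Tb-labelled anti-GST antibody on TRα LBD (2.5 nM) and SRC-2 peptide (200 nM). Activity was scaled between DMSO and T3 wells.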

Assay [8] is described as follows: TOX21_TRB_BLA_Antagonist_Followup_viability: Viability Assessment in the Tox21 Thyroid Hormone Receptor beta Antagonism Beta-lactamase (BLA) Follow-Up Assay (AID 2283961). The essentials: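 HEK293T cells stably expressing GAL4-DBD/human TRβ-LBD with UAS-bla reporter, 3,000 cells/well in phenol red-free DMEM, 2% charcoal-stripped FBS. Compounds at 11 concentrations in triplicate, 18 h at 37C/5% CO2; viability by CellTiter-Glo luminescence after 30 min at room temperature.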

In assay [9] the target is THRB (gene 7068) (UniProt P10828). Briefly: TOX21_TRB_COA_Antagonist_Followup_ratio: Tox21 Thyroid Hormone Receptor beta Antagonism through Coactivator Recruitment Follow-Up Assay, Ratio (AID 2283967). The essentials:
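Coactivator recruitment to the GST-tagged TRb ligand-binding domain (5.0 nM) was read as the 520/495 nm TR-FRET ratio, using 200 nM fluorescein SRC-2 peptide and 2 nM terbium anti-GST. Scaled between DMSO and T3 wells; loss of signal fitted.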

A short description of assay [10]: TOX21_TR_RXR_BLA_Antagonist_Followup_viability: Viability Assessment in the Tox21 Thyroid Hormone Receptor beta Retinoid X Receptor alpha (RXRa) Antagonism Beta-lactamase (BLA) Follow-Up Assay (AID 2283979). In a few lines:
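Follow-up compounds (11 concentrations, triplicate) were incubated 16 h at 37C/5% CO2 with HEK293T RXRa-bla cells seeded at 2,500/well in charcoal-stripped-serum medium. ATP content by CellTiter-Glo luminescence gave viability; curves fitted in both directions against DMSO.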

Assay [11] can be described thus: TOX21_p53_BLA_p4_viability: Viability Assessment in the Tox21 HCT-116 p53 Agonism Beta-lactamase Assay, Phase 4 (AID 2283597).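 Further: hits lower the luminescence signal meaning cytotoxicity.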 The essentials: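 Cytotoxicity was inferred from loss of CellTiter-Glo luminescence. HCT116 cells had been dosed with compounds after 5 h plating, incubated 16 h at 37C and 5% CO2, and exposed to the CCF4-AM substrate for 2 h.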
Assay [12] concerns the target Thyroid hormone receptor alpha (Rattus norvegicus) + Thyroid hormone receptor beta (Rattus norvegicus) (UniProt P18113+P63059). The experiment in a line: TOX21_TR_LUC_GH3_Agonist_Followup: Tox21 GH3 Thyroid Hormone Receptor Agonism Luciferase Follow-Up Assay (AID 2283939). The essentials: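 Agonist-mode confirmatory run: 15 concentrations (5 nM to 92 uM final) on GH3 rat pituitary cells, 24 h at 37C/5% CO2, T3 as positive control. Luminescence read with ONE-Glo after 30 min.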

Assay [13] has as its target THRA (gene 7067) (UniProt P10827). The experiment in a line: TOX21_TRA_COA_Agonist_Followup_ratio: Tox21 Thyroid Hormone Receptor alpha Agonism through Coactivator Recruitment Follow-Up Assay, Ratio (AID 2283948; active means hit-call score of the fitted dose curve at least 0.9, where 1 is the maximum; inactive means score below 0.9). The essentials:
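Read-out is the 520/495 nm emission ratio (ex 340 nm), scaled between DMSO-only wells as 0% and T3 wells as 100%. It reflects fluorescein-SRC-2 peptide recruitment to GST-TRα LBD detected via terbium anti-GST antibody.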

In assay [14] the target is THRB (gene 7068) (UniProt P10828). Briefly: TOX21_TRB_BLA_Agonist_Followup_ratio: Tox21 Thyroid Hormone Receptor beta Agonism Beta-lactamase (BLA) Follow-Up Assay, Ratio (AID 2283954). The essentials:
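Agonist mode: compounds (11-point, triplicate) incubated 18 h with HEK293T cells carrying GAL4-DBD/human TRβ-LBD and UAS-β-lactamase. Blue/green (460/530 nm) FRET ratio read after 2 h CCF4-AM loading; CellTiter-Glo viability run in the same plates.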

Assay [15] shares this target. The experiment in a line: TOX21_TRB_COA_Agonist_Followup_ratio: Tox21 Thyroid Hormone Receptor beta Agonism through Coactivator Recruitment Follow-Up Assay, Ratio (AID 2283963; active means hit-call score of the fitted dose curve at least 0.9, where 1 is the maximum; inactive means score below 0.9). The essentials:
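First, the GST-fused TRβ ligand-binding domain (5.0 nM) was incubated with test compound in 0.10% BSA. Next, fluorescein-tagged SRC-2 peptide (200 nM) and terbium anti-GST antibody (2 nM) were added. Finally, TR-FRET emission ratios were normalized against DMSO and T3 controls.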

Assay [16] concerns the target Retinoic acid receptor RXR-alpha (Homo sapiens) (UniProt P19793). Briefly: TOX21_TR_RXR_BLA_Agonist_Followup_ratio: Tox21 Thyroid Hormone Receptor beta Retinoid X Receptor alpha (RXRa) Agonism Beta-lactamase (BLA) Follow-Up Assay, Ratio (AID 2283968). In a few lines:
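Agonism is scored as an increase in the 460:530 nm beta-lactamase substrate ratio over DMSO in RXRa-UAS-bla HEK293T cells exposed for 16 h to 11 compound concentrations.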

Assay [17] can be described thus: TOX21_TR_RXR_BLA_Agonist_Followup_viability: Viability Assessment in the Tox21 Thyroid Hormone Receptor beta Retinoid X Receptor alpha (RXRa) Agonism Beta-lactamase (BLA) Follow-Up Assay (AID 2283970). In a few lines:
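Luminescent ATP read (CellTiter-Glo) after 16h exposure of RXRa-UAS-bla HEK293T cells at 37C/5% CO2. Activity normalized to DMSO; signal loss scored as reduced viability.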

THRB (gene 7068), sequence (P10828 whole entry, looked up, the tested form may be a part): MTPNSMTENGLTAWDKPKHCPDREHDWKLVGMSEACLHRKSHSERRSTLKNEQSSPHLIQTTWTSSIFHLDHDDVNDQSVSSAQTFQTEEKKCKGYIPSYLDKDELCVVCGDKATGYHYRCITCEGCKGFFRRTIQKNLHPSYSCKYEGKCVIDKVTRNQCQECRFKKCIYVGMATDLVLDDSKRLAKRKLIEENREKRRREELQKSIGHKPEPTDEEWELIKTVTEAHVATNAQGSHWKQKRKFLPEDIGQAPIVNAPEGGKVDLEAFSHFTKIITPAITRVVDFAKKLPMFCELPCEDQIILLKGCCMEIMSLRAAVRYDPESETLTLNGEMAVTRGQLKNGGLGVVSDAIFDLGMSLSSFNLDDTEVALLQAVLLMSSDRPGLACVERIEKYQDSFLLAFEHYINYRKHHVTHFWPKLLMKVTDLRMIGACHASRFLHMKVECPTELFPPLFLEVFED
Cellular tumor antigen p53 (Homo sapiens), sequence (P04637 whole entry, looked up): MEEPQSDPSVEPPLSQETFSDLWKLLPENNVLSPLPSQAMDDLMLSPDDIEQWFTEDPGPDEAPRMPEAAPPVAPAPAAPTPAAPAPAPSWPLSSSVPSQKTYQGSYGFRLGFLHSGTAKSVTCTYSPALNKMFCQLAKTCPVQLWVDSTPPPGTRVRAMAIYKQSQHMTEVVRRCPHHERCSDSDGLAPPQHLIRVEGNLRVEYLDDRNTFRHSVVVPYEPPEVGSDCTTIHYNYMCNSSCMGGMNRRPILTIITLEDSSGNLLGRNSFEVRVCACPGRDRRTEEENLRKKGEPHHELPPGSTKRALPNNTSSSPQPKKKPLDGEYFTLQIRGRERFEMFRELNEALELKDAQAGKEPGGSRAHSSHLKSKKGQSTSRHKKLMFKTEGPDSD
THRA (gene 7067), sequence (P10827 whole entry, looked up, the tested form may be a part): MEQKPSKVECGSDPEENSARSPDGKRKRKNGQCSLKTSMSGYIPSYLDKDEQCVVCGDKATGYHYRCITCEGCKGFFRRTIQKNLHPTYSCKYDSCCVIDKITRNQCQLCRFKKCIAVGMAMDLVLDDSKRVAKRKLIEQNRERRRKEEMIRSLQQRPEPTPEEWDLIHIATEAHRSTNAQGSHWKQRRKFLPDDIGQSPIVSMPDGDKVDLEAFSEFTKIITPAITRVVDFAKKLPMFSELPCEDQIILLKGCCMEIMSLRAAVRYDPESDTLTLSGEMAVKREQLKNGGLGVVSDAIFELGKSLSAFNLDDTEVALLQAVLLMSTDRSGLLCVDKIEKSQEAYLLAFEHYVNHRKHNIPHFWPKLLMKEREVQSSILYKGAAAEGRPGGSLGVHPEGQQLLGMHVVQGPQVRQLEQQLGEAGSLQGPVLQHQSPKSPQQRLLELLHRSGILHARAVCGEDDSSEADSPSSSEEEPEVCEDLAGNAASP
Thyroid hormone receptor alpha (Rattus norvegicus) + Thyroid hormone receptor beta (Rattus norvegicus), sequence (P63059 whole entry, looked up): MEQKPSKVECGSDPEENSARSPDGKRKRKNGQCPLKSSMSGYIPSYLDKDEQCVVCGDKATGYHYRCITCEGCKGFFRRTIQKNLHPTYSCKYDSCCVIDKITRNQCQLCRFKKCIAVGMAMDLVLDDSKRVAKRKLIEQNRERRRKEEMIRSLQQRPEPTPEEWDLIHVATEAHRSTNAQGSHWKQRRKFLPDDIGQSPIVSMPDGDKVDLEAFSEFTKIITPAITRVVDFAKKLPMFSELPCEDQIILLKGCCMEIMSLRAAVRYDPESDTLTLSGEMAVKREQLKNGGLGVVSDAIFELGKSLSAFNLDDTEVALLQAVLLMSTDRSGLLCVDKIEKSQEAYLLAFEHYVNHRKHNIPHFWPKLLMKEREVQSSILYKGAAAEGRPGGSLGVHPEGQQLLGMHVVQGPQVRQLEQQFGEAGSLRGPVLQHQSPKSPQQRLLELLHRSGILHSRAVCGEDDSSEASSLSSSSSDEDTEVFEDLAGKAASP
Thyroid hormone receptor alpha (Rattus norvegicus) + Thyroid hormone receptor beta (Rattus norvegicus), sequence (P18113 whole entry, looked up): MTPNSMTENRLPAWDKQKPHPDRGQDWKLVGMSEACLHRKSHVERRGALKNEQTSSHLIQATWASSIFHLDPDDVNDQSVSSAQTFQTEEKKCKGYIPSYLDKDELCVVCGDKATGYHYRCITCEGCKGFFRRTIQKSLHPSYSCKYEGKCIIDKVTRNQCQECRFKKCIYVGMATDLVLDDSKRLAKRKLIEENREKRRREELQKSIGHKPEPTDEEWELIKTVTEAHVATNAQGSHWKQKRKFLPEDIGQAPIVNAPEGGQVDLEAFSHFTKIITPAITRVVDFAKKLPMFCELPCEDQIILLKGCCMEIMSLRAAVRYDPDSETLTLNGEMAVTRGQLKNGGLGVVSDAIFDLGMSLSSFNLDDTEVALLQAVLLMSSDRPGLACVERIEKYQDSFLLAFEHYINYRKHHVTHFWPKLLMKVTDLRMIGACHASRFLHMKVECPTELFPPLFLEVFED
Retinoic acid receptor RXR-alpha (Homo sapiens), sequence (P19793 whole entry, looked up): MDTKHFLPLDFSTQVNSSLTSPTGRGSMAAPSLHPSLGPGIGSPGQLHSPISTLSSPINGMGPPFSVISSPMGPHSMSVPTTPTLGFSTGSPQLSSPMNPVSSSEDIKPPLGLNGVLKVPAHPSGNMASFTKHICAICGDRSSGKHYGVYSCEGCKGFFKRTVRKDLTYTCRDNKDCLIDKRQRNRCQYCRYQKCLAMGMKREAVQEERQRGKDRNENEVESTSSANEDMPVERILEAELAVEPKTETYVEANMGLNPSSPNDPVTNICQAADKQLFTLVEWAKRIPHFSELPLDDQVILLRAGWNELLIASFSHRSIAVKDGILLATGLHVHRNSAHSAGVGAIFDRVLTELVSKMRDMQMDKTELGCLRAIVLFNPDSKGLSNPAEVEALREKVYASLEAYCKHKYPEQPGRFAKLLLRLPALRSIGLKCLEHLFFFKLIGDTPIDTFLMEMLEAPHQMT

In the case of `CCC(CO)(CO)COCC(CC)(CO)CO`, the result in [1], in [2], in assay [3], in [4], in assay [5] and in assay [6] was inactive.

As to `CC(C)=O`, the result in assay [1], in assay [2], in assay [3], in assay [4], in assay [5] and in [6] was inactive.

Take `C/C=C(\C)C=O`: the result in assay [1], in assay [2], in assay [3], in assay [4], in assay [5] and in assay [6] was inactive.

A word on the AC50: it is the concentration giving half of the maximal activity seen. For `CCCOc1ccc2nc(NC(=O)OC)sc2c1`, the AC50 in assay [1] is 0.653 µM (active); in [3], 3.42 µM (active); in assay [4], 2.75 µM (active); in assay [6], 1.66 µM (active). The call (in assay [2]; in [5]; with THRA (gene 7067) [7]; in [8]; with THRB (gene 7068) [9]; in assay [10]) was inactive.

Turning to `O=C(O)C(=O)Cc1c[nH]c2ccccc12`, the result in assay [1], in assay [2], in [3], in [4], in [5] and in [6] was inactive.

For the molecule `Cc1ccc(O)c([N+](=O)[O-])c1`, the result in assay [1], in assay [2] and in assay [11] was inactive.

With `CC(=O)Nc1ccc(S(=O)(=O)Nc2ccc([N+](=O)[O-])cc2)cc1`, the outcome in assay [1], in [2], in assay [11] and in assay [4] was inactive.

As for `COc1c(N2CCNC(C)C2)c(F)cc2c(=O)c(C(=O)O)cn(C3CC3)c12` (stereo unspecified), the outcome in assay [1], in assay [2], in assay [3], in [5] and in assay [6] was inactive.

Consider `CC[C@@H](C)[C@H](N)C(=O)O`, for which the result in [1], in assay [2], in assay [3] and in [6] was inactive.

Regarding `C#C[C@]1(OC(C)=O)CC[C@H]2[C@@H]3CCC4=CC(=O)CC[C@@H]4[C@H]3CC[C@@]21C`, the result in assay [1], in assay [2], in assay [3], in assay [4] and in assay [6] was inactive.

Regarding `C=C(C)C(=O)OCCN(CC)CC`, the outcome in assay [1], in assay [2], in [11] and in assay [4] was inactive.

On to `N#CC1(O)CCCCC1`, for which the outcome in assay [1], in assay [2], in assay [3] and in assay [6] was inactive.

`CC=C(C)C(=O)OCCC(C)CCC=C(C)C` (stereo unspecified): the result in assay [1], in [2] and in assay [11] was inactive.

Take `CCC(C)c1cc(C(C)(C)C)c(O)c(C(C)(C)C)c1` (stereo unspecified): the result (in assay [1]; in assay [2]; in assay [3]; in assay [4]; in [12]; with THRA (gene 7067) [13]) was inactive. In addition, the outcome (with THRB (gene 7068) [14]; in the assay with THRB (gene 7068) [15]; in assay [16]; in assay [17]) was inactive.
